# Results filed as inconclusive are left out. Active and inactive are the calls of the source. The calls were made as follows: active = hit-call score of the fitted dose curve at least 0.9, where 1 is the maximum; inconclusive = response in the unintended direction; inactive = score below 0.9.
# Experiment: ACEA_ER_80hr: ACEA Biosciences xCELLigence Real-Time Cell Analysis on Estrogen Receptor Agonism for Proliferation (AID 2282667)
# Settings: T47D proliferation, impedance (xCELLigence), 80 h
# In short: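 Impedance readout (RT-CES) of T47D proliferation at 80 h post-dose; gain of signal vs DMSO baseline. Compounds: 8 conc, 1:4 serial, top 100 uM final, ≤0.5% DMSO; biological duplicate.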
Structure (SMILES),outcome,AC50
CCCC1CCC(=O)CC1,inactive,
CC/C=C\CCOC(=O)C(C)C,inactive,
CCC(C)COC(=O)CC(C)C (configuration not stated),inactive,
O=C(O)C(F)(F)OC(F)(F)C(F)(F)OC(F)(F)C(F)(F)C(F)(F)C(F)(F)F,inactive,
Brc1cc(Br)cc(Br)c1,inactive,
CC(=O)C1=C(C)[C@@H]2C[C@@]3(C1)[C@H](C)CC[C@H]3C2(C)C,inactive,
NC(=O)NC(N)=O,inactive,
O=C(OCc1ccccc1)c1ccccc1O,inactive,
C=C1CC[C@H]2O[C@]2(C)CC[C@@H]2[C@@H]1CC2(C)C,inactive,
CC(C)N1C(=O)c2ccccc2C1=O,inactive,
O=C1OCc2ccccc21,inactive,
CC(=O)CCc1ccc(O)cc1,inactive,
CC(CO)c1ccccc1 (configuration not stated),inactive,
CC(C)CCCC(C)(C)O,inactive,
C=C(C)C(N)=O,inactive,
CCCCCCCCCCCCOC(C)=O,inactive,
O=C(O)c1ccco1,inactive,
C=CCS(=O)(=O)O,inactive,
CCCCCCCCCOS(=O)(=O)O,inactive,

Structure (SMILES),outcome,AC50
CCC=C(C)C=O,inactive,
CC(O)CNCC(C)O (configuration not stated),,13.1 µM (active)
OCCCO,inactive,
OC[C@@H](O)[C@H](O)[C@@H](O)[C@@H](O)CO,inactive,
CC(=O)N(C)C,inactive,
FC(F)(F)c1ccc(Cl)c(Cl)c1,inactive,
Cc1cccc(C)c1,inactive,
CCCCCCCCOC(=O)c1ccc(O)cc1,,0.521 µM (active)
Nc1cc([N+](=O)[O-])ccc1C(=O)O,inactive,
CCCC1CCOC(C)S1 (configuration not stated),inactive,
C=CCOC(=O)/C=C\C(=O)OCC=C,inactive,
O=S(=O)(O)CCCN1CCOCC1,inactive,
CCCCOC(=O)C(C)OC(=O)CCC (configuration not stated),inactive,
CCCCCCOC(C)=O,inactive,
Cc1cccc(O)c1,inactive,
CCCCCCCCCCCCN1CCOCC1,inactive,
c1ccc(OCCOc2ccccc2)cc1,inactive,
CC(=O)CC(=O)N(C)C,inactive,
